Molecular target: T1, FBXL12, Q9NXK8
T1 chain: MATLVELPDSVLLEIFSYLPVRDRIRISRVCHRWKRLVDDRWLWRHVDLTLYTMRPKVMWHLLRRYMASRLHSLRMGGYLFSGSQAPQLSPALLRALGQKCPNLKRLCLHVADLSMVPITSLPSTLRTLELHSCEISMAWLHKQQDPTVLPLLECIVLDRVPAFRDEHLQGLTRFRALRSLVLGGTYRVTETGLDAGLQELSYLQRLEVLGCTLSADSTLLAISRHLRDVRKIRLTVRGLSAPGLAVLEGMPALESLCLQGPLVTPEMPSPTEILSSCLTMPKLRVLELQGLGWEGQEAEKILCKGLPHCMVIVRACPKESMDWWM
Assay: median log2 fold change of GCK-ALFA target abundance (FLAG IP / Myc IP barcode read proportion) (log2 ratio); each designed protein is fused to an ALFA-tag nanobody in HEK293 cells to bring the named protein to FLAG-tagged glucokinase (GCK); Myc marks an untargeted standard; higher = target protein stabilised (more abundant)
Details: target protein: 3xFLAG-MCP-GCK-ALFA reporter; HEK293 landing pad (RPLP)
Method: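 LABEL-seq trans screen in HEK293 landing-pad cells. Each de novo designed 100-aa effector handle, binding the indicated effector (E3 ligase, DUB or autophagy protein), is fused to a constant NbALFA target handle and induced with 2 ug/mL doxycycline. A FLAG-MCP-GCK-ALFA target and a Myc-MCP standard reporter were transfected, and after 48 h circRNA barcodes were recovered by anti-FLAG and anti-Myc IP and sequenced. The value is the median across barcodes (at least 3 per design) of log2(FLAG/Myc read-proportion ratio), with the two transfection replicates pooled. Negative values mean degradation and positive values mean stabilisation of the target.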

B1: FBXL12_hotspot_16_21 (protein)
chain: KIMIIKVVAPTEEAARSGIETATKIAKGLMEAGVDAIILLAVAEEEALLPFLEELVEKHKEELEEAAKKYGAKLKVIVGTRADLAALEAEAEAIAAELEA
  median log2 fold change: -0.165

B2: FBXL12_hotspot_16_18 (protein)
chain: REIIVVVGLLEAERVESTLTTARDIVAGLREAGVDRVDVVIYTETPEAAAKLAELRPTIVAAIEAEVAAAGGRLSVHDTREAAEATREAILAEIDEREAA
  median log2 fold change: 0.0965

B3: FBXL12_hotspot_186_33 (protein)
chain: MELRVSLSADMTPEQMRANAEIAVAIVAGLAERGRVEDLVAAARSLAASLRAAVARLQRPEVAAIAAEALARLAEIVAAAAARHPDNEDLRAALAELRAA
  median log2 fold change: 0.143

B4: FBXL12_hotspot_162_16 (protein)
chain: MKRLLILSFVIKATESPEEAKKRLKQFEEYALEMIEEALKNPEFKVVVVLASDGSPEDLEWVKEAAKRIKEKFPEVEVEVFETGEAAEKRIEELEEEAER
  median log2 fold change: -0.0487

B5: FBXL12_hotspot_186_31 (protein)
chain: KDLQVRVRLGLDLETTRSTLRYAVALAEALKARGLTASLRSLARSLRESAIEVLKKTKDEEIYEAILEALEELAKVVADDPEALAIVKEAIEEVERLKEE
  median log2 fold change: -0.132

B6: FBXL12_hotspot_16_24 (protein)
chain: PVRILVIRQASTQRTPEGVAYQREAAVAAARAGMDAVILVGLAEREEDVPEMEALVADFEAAVRAANPDIIVEGAVARTEEEAEALKAALLARVEARLAA
  median log2 fold change: 0.171

B7: FBXL12_hotspot_186_40 (protein)
chain: MELRVRFSPDMSVAQRRAGADIAVAILEGLAERGEIEELVEAARSLLDSLEAARARIQDPEFAAVAAAALARIAAILEEAAKRYPENEEIKEALARVKAA
  median log2 fold change: 0.165

B8: FBXL12_hotspot_186_28 (protein)
chain: SDLEVRVTLGEDLETTKSTLDYAVALAEALKARGLTGSLRSLARSFRESAIARLKKSDDPEIYDAILEAAEKLREVVADDPEAKAIIDEAIAEIKAIKAE
  median log2 fold change: 0.157

B9: FBXL12_hotspot_16_22 (protein)
chain: KIMIIKVVAATPEAARGTIETATKIAKGLMEAGVDAVILQAVAEKEEILPFLKELVEEKEKELKEVAKKYGSKLEVFVGTAADLEELEKEVKEKEKELEA
  median log2 fold change: 0.0857

B10: FBXL12_hotspot_147_13 (protein)
chain: REVTVVVQLGAQAESTARYAAELVVGLGEAGVGRIRVVVRSARLEDALLAARELARAVARLPESVEVEVTFEGLSPEDVARARAVYEATLAAERAAQAAA
  median log2 fold change: -0.0622

B11: FBXL12_hotspot_186_41 (protein)
chain: MEVRVSVPADAPLEVVRSTMKYAVELAKELKERGELEALASLGKSLVKLRKELKKAGAPEEKLKAVDEAIKEVAKILEEALKEHPDNEELKKALEELKKA
  median log2 fold change: 0.34

B12: FBXL12_hotspot_16_20 (protein)
chain: KIMIIRVVAGTEEEARSSVETAKKIAIGLMEAGVDAIILEAIAEKEELLPFLKELVEEKEKELREAAKKYGAKLRILVGTLDDLEELRAQAEAIAAELEA
  median log2 fold change: -0.134

B13: FBXL12_hotspot_186_36 (protein)
chain: MELRVRFGPDDSVEQMRAGVDIAVAIVEGLAEAGRLEDFVEAARSLLDSLEANAARIKDPAHRAVFAEAVARLLEIAERVAKAYPENEDIKEVAERLKAA
  median log2 fold change: 0.111

B14: FBXL12_hotspot_186_30 (protein)
chain: MDLEVRVGLGEDLETTKSTLDYAVALAEALAARGLTASLVSLARSVRESAIEVLKKTKDEEIYEAILEALKRMAEIVKDNPEALAIVEEAIKEVEKLKKE
  median log2 fold change: 0.1

B15: FBXL12_hotspot_16_23 (protein)
chain: KIMVVRVRGRTPEELRPTLDRAVEIAIGLMKAGVDAIIFVAVVERAEDLPAVEALVAERRAALEAAAKEHGSKLEVVVGVAADEEAVEARVKALEEELEA
  median log2 fold change: 0.127

B16: FBXL12_hotspot_16_17 (protein)
chain: RDIVVVVGLLTAERVRSTLERAAEIVEGLRAAGVDRINVVIYAETEEAWAELERLEPTIVARIRAAVAAAGGELHIHRTREEAEKTREEILAEIDEEEEA
  median log2 fold change: 0.0399

B17: FBXL12_hotspot_186_38 (protein)
chain: MELRIRFSPTMSVEQMRAGAQIAVDILRELARRGRWEDLVEAARSLLESLRAARARIRDPEFAEVAAEALERVAAILEEAAKRHPDDEAIHAALEEVKAA
  median log2 fold change: -0.00819

B18: FBXL12_hotspot_147_14 (protein)
chain: MKVTIRVVLEEGSETTVEMAIELAKGLHEAGVEEIRVEVEARDPEVALAAAERLAVEIGRGADVAEIRAFDRETGELLRRLDREEIRRIRAAAEEAEAAA
  median log2 fold change: 0.119

B19: FBXL12_hotspot_186_35 (protein)
chain: MKLRISFAPTDSPEQIRAGVDIAVAIVAGLAAAGRLEDFVEAVRSLLESLQANRARIQRPEHHAVFDAAIERLAALAAEVAAAHPDNAEVAAALARLKAA
  median log2 fold change: 0.0482

B20: FBXL12_hotspot_186_34 (protein)
chain: MELKITLSEDMSVEQMEAGLKLAVEILQGLRDRELLDDLVAAARSLLKSLKENVARIKKPEFKEVAKKALEEVAKIVKEAAERFPEVEELKEVAKELEEA
  median log2 fold change: 0.294

B21: FBXL12_hotspot_186_29 (protein)
chain: SDLQVRVRLGDDLETTRSTLEYAVALAAALKARGLTASLRSLARSVRESAIARLRASDDPEIYEAIRAALEALAAVVADDPEARAIVEEALAEVERLRAE
  median log2 fold change: -0.229

B22: FBXL12_hotspot_16_19 (protein)
chain: KDIILSVGVEEAERVEPSLELALEIVKGLKEAGVDRINVVIYAETEEAYKKIEELKDTILKEIEEAVKEAGGKLSVHKTKEAAEKEIERILEEIDKREEE
  median log2 fold change: -0.0797

B23: FBXL12_hotspot_186_32 (protein)
chain: MELRVSLSASMSVEQMRANAEIAVAIVEGLAERGLWEDLDAAARSLAASLRAAVERLQRPEAAAVAAEALERLAEIVARALEEHPENERLAATLAEIRAA
  median log2 fold change: 0.127

B24: FBXL12_hotspot_186_37 (protein)
chain: MLLRVSFSPDDSPAQIQAGVDIAVAIVEGLAERGRLEDFVEAARSLLESLRANAARIKRPEAQAVFDAAVARLAEIAEEVAERYPENEEIKELLEELREA
  median log2 fold change: 0.172

B25: FBXL12_hotspot_186_39 (protein)
chain: MELRVRFSEDMSVEQMRAGLDIAVAILEGLAERGRIEDLVAAARSLLDSLEAGRARIKDPAFDEVVDDALRRIAAILERAAERYPDNEELRAALERVRAA
  median log2 fold change: 0.222

B26: FBXL12_hotspot_186_27 (protein)
chain: QQLEFRVVTRLDPEITRSTLDTAIGLVESLLERGLIEQAKSAAEAILEEIERTLAESDDPEIHAILAESLRRLAEVLSRDPRLAPLLERARELLARIEAR
  median log2 fold change: 0.108

B27: FBXL12_hotspot_141_11 (protein)
chain: KGLLIVIMTSSIPEEKREEIKKHAEEAAKKAGIELIFEVAENEEEAEKIKEELLKEAEEKGYDVIGVLTVTDPNMDVERVKAYVEALVEWIKAKLEQLKA
  median log2 fold change: 0.126

B28: FBXL12_hotspot_141_10 (protein)
chain: RGLVIVIATAAVPEEVRAAVRAAAREAAAAAGVALRFEEAEDEEAAEELRERLLAEAEEEGYDAVGVLVLTSPEMSAERAIAYVRALVAFVAARVARLEA
  median log2 fold change: -0.0786

B29: FBXL12_hotspot_147_12 (protein)
chain: REMTVVVQLGSSAESTAAYAAEVVLGLAQAGVDRIRVVVRTRDHEQALLAARELARADARAPASVTIELTFEGLTPEQVAEALAVYAETLAAERARLAAA
  median log2 fold change: -0.623

B30: FBXL12_hotspot_186_25 (protein)
chain: QRIEVRVSFSEDLEQARAGLELAIGLLEALLARGLIESAASLARSTVRAARELAARTDDEEVKRLLAEGLERIAEILRKHPELAEELEEVERAAREIRER
  median log2 fold change: 0.0938

B31: FBXL12_hotspot_147_15 (protein)
chain: MEVTIRVVLGPGSESTVETAIALAAGLHEAGVEKIRIEVEAEDPEEALRAAERLAVEVGRKADVDEILAYDSRTGELLKRLDREEIKEIREEAERREREA
  median log2 fold change: 0.23

B32: FBXL12_hotspot_186_26 (protein)
chain: MDLQIRVTLSPDLETARSGLEYAVGLLESLVERGLLESARSLVRSLIEAARKLVKETKDPEVRAAVIEALRRVAEILAKRPELEESRRLVEEAIKELEEE
  median log2 fold change: 0.196

From the supplement of paper PMC12632987
